Consider six compounds from PubChem BioAssay.

The source made the active and inactive calls.

Assay [1] has as its target Albumin (Bos taurus) (UniProt P02769). The experiment in a line: bovine serum albumin binders on microarray, profiling panel, artefact control for SMM control protein annotation, biochemical, small-molecule microarray, Alexa647 label, 635/667 nm fluorescence (AID 1118).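 Further: score merges 667 nm emission intensity and signal-to-noise per printed compound spot.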 The following applies: BSA-A647 binding, fluorescence 635 nm, higher = more signal.
Assay [2] in a line: small-molecule microarray binders of probe aXIP, primary screen, biochemical, NeuroSMM set, 635/667 nm fluorescence (AID 1119).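 Further: probe is the protein aXip251-270 applied at 1 µg/mL to compound-printed slides; binding of probe to printed compounds measured as 667 nm fluorescence plus signal to noise.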 Particulars: higher = more signal, called active from +8 up or from −8 down.
Assay [3] can be described thus: small-molecule binders of probe aNOTCH3, primary screen, biochemical, small-molecule microarray, 635/667 nm fluorescence (AID 1120).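 Further: probe is a biotin-tagged antibody raised against NOTCH3 rather than NOTCH3 protein; score merges spot fluorescence near 667 nm with spot signal to noise.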 The following applies: higher = more signal.
Assay [4] can be described thus: small-molecule binders of probe aNOTCH2, primary screen, biochemical, small-molecule microarray, 635/667 nm fluorescence (AID 1121).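 Further: score merges feature fluorescence read at 667 nm with its signal to noise.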 Particulars: higher = more signal.
The target in assay [5] is Carbonic anhydrase 2 (Homo sapiens) (UniProt P00918). The experiment in a line: CAII small-molecule binders, profiling panel, biochemical, small-molecule microarray, Alexa647-labelled CAII (AID 1122). Particulars: CAII-A647 binding fluorescence, higher = more signal.
Assay [6] is described as follows: COS7 lysate on small-molecule microarray, probe aHis, 635 nm (AID 1123).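 Further: z-score combines 667nm fluorescence intensity with signal-to-noise per printed compound spot.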 The following applies: COS7 cell lysate, fluorescence, higher = more signal.
Assay [7] can be described thus: compound binding in COS7 lysate, probe aLAP1, primary screen, cell lysate, small-molecule microarray (AID 1124).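 Further: lysate comes from COS7 cells expressing LAP1 and is applied at 0.3 µg/mL; score merges spot fluorescence near 667 nm with signal-to-noise over triplicate slides.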 Particulars: probe aLAP1, fluorescence, higher = more signal.
The subject of assay [8] is Sam68 (KHDRBS1). The experiment in a line: Sam68 small-molecule binders, primary screen, biochemical, small-molecule microarray, 635 nm fluorescence (AID 1125).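 Further: score merges 667 nm channel intensity with signal to noise over triplicate slides.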 The following applies: small-molecule microarray binding, higher = more signal.
The test system of assay [9] is Chordin-like protein 2 (CHRDL2). The experiment in a line: CHRDL2 small-molecule binders, primary screen, biochemical, small-molecule microarray, 635 nm fluorescence (AID 1126).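 Further: printed compound slides probed with Chrdl2 protein at 4 µg/mL for 1 h at 4 C; score merges 667 nm emission intensity with signal to noise over three replicate slides.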 The following applies: small-molecule microarray binding, fluorescence 635 nm; higher = more signal.
For assay [10], the target named is Concanavalin-A (Canavalia ensiformis) (UniProt P02866). The assay is described as follows: ConA small-molecule binders, primary screen, artefact control for SMM control protein annotation, biochemical, small-molecule microarray, Alexa647 label, 635 nm (AID 1127).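 Further: z combines 667 nm emission intensity with signal-to-noise across three replicate slides.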 Particulars: ConA-A647 binding fluorescence, higher = more signal.
Assay [11] can be described thus: anti-His antibody binders, primary screen, artefact control for SMM control protein annotation, biochemical, small-molecule microarray, 635 nm fluorescence (AID 1128).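 Further: score merges feature fluorescence with signal-to-noise for each printed compound spot.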 The following applies: anti-His Alexa647 antibody binding, higher = more signal.
The subject of assay [12] is Human papillomavirus type 1a E7 protein (residues 1-88). The experiment in a line: HPV1a E7 small-molecule binders, primary screen, biochemical, small-molecule microarray, residues 1-88, 635 nm (AID 1129). Particulars: small-molecule microarray binding, fluorescence 635 nm; higher = more signal.
Assay [13] deals with Focal adhesion kinase 1 (Homo sapiens) (UniProt Q05397). The assay is described as follows: small-molecule microarray binders of FAK, primary screen, biochemical, 635/667 nm fluorescence, BSA, DTT (AID 1130).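 Further: composite of spot emission at 667 nm and signal to noise over triplicate slides.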 Particulars: PTK2 binding, 635 nm fluorescence, higher = more signal.
For assay [14], the system named is Fibrinogen (Alexa647-labelled). The experiment in a line: fibrinogen binders on compound microarrays, profiling panel, artefact control for SMM control-protein annotation, biochemical, small-molecule microarray, 635/667 nm fluorescence (AID 1131).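 Further: z-score merges 667 nm fluorescence with per-spot signal-to-noise over triplicate slides.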 The following applies: fibrinogen-A647 binding fluorescence, higher = more signal.
Assay [15] addresses Follistatin (Homo sapiens) (UniProt P19883). The experiment in a line: follistatin binders on small-molecule microarrays, primary screen, biochemical, small-molecule microarray, 635/667 nm fluorescence (AID 1132). Particulars: FST binding, 635 nm fluorescence, higher = more signal.
The target of assay [16] is Fibroblast growth factor 2 (Homo sapiens) (UniProt P09038). The assay is described as follows: FGF2 binders on small-molecule microarrays, primary screen, biochemical, small-molecule microarray, 635/667 nm fluorescence (AID 1133). The following applies: small-molecule microarray binding, FGF2, fluorescence 635/667; higher = more signal.
Assay [17] is described as follows: mitochondrial membrane potential change in A549 cells, profiling panel, cell-based, JC-1 fluorescence, basal, 24 h, 100 nL (AID 1138).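 Further: A549 lung adenocarcinoma cells under basal conditions with no added stimulus; test concentration not given here.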 The following applies: higher = more signal.
Assay [18] concerns Lefty1. The experiment in a line: Lefty1 binders on small-molecule microarrays, primary screen, biochemical, small-molecule microarray, 635/667 nm fluorescence (AID 1139). The following applies: small-molecule microarray binding, fluorescence 635/667; higher = more signal.
The test system of assay [19] is wheat germ agglutinin (Triticum aestivum), Alexa647-labelled. The assay is described as follows: wheat germ agglutinin binders on compound microarrays, profiling panel, artefact control for SMM control-protein annotation, biochemical, small-molecule microarray, 635/667 nm fluorescence (AID 1140).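 Further: score merges 667 nm feature emission with signal to noise over triplicate slides.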 Particulars: WGA-A647 binding, 635 nm fluorescence, higher = more signal.

For assay [20], the target named is Luciferin 4-monooxygenase (Photinus pyralis) (UniProt P08659). The assay is described as follows: firefly luciferase enzyme inhibitors, primary screen, biochemical, luminescence, purified enzyme, 2006 set (AID 1141).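 Further: cell-free assay with purified firefly luciferase at 100 ng per well in PBS; test concentration not given here.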 The following applies: SteadyGlo luminescence, 30 min, higher = more signal, called active from +8 up or from −8 down.
Sequence of Luciferin 4-monooxygenase (Photinus pyralis) (P08659 whole entry, looked up): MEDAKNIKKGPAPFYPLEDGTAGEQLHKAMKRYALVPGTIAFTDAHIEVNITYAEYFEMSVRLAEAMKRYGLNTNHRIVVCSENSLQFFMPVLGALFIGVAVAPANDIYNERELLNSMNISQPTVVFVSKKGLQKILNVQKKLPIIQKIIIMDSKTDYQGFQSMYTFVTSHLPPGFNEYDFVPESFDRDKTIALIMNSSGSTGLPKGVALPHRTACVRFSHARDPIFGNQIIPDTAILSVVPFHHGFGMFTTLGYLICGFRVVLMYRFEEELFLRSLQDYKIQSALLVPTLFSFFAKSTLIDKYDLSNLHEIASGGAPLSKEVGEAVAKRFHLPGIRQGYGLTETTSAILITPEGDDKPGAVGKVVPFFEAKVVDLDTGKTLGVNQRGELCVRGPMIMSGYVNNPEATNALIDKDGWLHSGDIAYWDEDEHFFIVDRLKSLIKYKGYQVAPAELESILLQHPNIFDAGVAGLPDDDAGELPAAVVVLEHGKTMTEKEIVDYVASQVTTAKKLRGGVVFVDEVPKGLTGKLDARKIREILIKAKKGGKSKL

Sequence of Focal adhesion kinase 1 (Homo sapiens) (Q05397 whole entry, looked up): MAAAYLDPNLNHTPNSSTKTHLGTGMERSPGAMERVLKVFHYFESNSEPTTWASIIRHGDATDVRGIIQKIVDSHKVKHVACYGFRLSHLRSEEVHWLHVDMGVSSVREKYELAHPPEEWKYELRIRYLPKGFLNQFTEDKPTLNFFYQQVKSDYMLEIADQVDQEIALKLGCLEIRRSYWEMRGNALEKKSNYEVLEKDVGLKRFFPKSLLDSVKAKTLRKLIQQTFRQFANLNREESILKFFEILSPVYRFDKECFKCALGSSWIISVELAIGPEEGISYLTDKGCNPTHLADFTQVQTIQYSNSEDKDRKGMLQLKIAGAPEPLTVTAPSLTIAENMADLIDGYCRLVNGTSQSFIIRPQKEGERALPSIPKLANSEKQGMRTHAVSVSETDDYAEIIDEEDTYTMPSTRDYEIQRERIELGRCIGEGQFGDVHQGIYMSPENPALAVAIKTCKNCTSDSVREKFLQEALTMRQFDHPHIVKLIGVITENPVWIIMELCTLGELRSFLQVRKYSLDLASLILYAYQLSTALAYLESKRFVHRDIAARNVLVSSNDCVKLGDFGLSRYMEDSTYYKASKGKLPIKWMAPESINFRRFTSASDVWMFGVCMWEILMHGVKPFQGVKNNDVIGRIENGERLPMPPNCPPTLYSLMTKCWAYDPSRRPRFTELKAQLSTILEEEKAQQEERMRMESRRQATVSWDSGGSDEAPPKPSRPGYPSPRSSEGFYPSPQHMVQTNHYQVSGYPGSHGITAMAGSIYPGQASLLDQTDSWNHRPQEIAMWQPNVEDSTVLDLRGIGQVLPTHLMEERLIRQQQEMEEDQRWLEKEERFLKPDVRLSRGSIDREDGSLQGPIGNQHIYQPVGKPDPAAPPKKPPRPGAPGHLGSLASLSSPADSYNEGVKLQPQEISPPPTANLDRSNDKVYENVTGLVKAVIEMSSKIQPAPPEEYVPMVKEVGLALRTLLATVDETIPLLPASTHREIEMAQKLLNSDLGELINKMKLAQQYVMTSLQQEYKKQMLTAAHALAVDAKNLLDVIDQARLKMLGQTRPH
Sequence of Follistatin (Homo sapiens) (P19883 whole entry, looked up): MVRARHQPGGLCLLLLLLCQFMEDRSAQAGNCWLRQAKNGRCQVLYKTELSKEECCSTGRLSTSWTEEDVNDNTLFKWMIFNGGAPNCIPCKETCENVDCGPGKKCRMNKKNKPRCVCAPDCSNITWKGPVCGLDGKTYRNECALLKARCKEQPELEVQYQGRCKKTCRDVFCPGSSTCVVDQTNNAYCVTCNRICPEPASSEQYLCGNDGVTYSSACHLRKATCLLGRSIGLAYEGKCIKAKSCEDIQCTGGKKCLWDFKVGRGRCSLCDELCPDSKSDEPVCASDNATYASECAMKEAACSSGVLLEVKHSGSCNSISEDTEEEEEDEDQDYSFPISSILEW
Sequence of Concanavalin-A (Canavalia ensiformis) (P02866 whole entry, looked up): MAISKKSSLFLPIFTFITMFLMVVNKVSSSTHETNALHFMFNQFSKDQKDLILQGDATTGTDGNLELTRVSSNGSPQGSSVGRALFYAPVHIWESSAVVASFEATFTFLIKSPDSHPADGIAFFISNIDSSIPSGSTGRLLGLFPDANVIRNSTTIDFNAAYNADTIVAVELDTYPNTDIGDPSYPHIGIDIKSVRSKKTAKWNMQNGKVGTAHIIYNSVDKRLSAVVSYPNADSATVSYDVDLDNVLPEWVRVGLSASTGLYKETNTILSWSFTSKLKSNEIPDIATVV
Sequence of Albumin (Bos taurus) (P02769 whole entry, looked up): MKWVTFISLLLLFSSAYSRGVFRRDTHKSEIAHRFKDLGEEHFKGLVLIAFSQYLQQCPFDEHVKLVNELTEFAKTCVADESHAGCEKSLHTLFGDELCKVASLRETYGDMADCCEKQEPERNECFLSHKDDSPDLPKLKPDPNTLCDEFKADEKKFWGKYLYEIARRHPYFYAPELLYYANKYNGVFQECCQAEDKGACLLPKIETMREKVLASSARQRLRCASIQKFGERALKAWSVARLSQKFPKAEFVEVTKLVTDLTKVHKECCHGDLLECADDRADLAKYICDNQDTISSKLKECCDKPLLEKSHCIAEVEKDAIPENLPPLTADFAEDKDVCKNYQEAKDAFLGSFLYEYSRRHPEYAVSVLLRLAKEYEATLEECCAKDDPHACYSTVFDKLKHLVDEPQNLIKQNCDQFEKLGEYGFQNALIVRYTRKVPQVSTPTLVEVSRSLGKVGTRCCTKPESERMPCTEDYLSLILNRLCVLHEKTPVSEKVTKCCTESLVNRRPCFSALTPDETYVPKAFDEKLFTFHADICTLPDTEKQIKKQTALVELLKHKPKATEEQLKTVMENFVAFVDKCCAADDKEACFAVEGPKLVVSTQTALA
Sequence of Fibroblast growth factor 2 (Homo sapiens) (P09038 whole entry, looked up): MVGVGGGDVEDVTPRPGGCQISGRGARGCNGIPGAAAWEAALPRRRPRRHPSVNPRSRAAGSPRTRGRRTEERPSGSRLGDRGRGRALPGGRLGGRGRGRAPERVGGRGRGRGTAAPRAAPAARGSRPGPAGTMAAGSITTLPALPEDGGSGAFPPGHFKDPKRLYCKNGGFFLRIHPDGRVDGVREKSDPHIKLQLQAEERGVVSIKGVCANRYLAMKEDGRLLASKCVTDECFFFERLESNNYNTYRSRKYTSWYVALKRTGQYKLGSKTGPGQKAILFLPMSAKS

As for `O=C(CS)NCCCCCCNC(=O)[C@H]1C[C@H]2C(=O)N3CCC[C@H]3C(=O)N2[C@H]1c1cccc(OCCO)c1`, the composite z-score is 0.0023 in assay [1]; 0.0242 in [3]; -0.105 in [4]; 0.528 in [5]; 2.51 in assay [6]; 0.407 in assay [7]. In addition, the composite z-score in assay [8] was found to be 1.29; in assay [9], 0.97; in assay [10] it was 1.02; in assay [11], 1.7; in assay [12], 1.23; in assay [13], 0.615. Besides, the composite z-score in assay [14] is 0.0353; in assay [15], 1.28; in assay [16] it was 1.19; in [18], 0.731; in assay [19], 0.658. The composite Z-score in assay [2] is -0.254 (inactive). Also, the z-score in assay [17] is -0.145; in [20], -0.135 (inactive).
As to `C=CC[C@]1(C(=O)N2CCOCC2)N=C(c2ccc(OCCCO)cc2)O[C@H]1c1ccccc1`, the composite z-score was 0.758 in [1]; 0.0225 in assay [3]; -0.0906 in assay [4]; 0.785 in assay [5]; 3.15 in assay [6]; 0.446 in [7]. Besides, the composite z-score in [8] is 0.618; in assay [9] it was -0.0547; in assay [10] it was 1.09; in [11] it was 1.69; in [12] it was 1.22; in [13] it was 0.602. Further, the composite z-score in assay [14] is 0.866; in assay [15], 0.401; in assay [16] it was 0.12; in assay [18], -0.781; in [19], 1.28. For the same compound, the composite Z-score in assay [2] was -0.128 (inactive). Also, the z-score in assay [17] is 0.409; in [20], 1.25 (inactive).
In the case of `CC(C)C[C@@H]1NC(=O)[C@H]2C[C@@H](C(=O)NCCCCCNC(=O)CS)[C@@H](c3cccc(OCCO)c3)N2C1=O`, the composite z-score is 0.258 in [1]; 0.191 in [3]; -0.0358 in [4]; 0.561 in assay [5]; 1.32 in [6]; 0.438 in assay [7]. Further, the composite z-score in [8] came to 1.3; in [9], 1.39; in assay [10] it was 1; in [11], 2.41; in [12] it was 1.21; in [13] it was 0.603. Also, the composite z-score amounted to 0.374 in [14]; 1.44 in assay [15]; 1.7 in [16]; 1.35 in assay [18]; 0.195 in assay [19]. Moreover, the composite Z-score in assay [2] is -0.014 (inactive). Also, the values for the z-score in assay [17] and in assay [20] were -0.628 and -1.15 (inactive), respectively.
Turning to `NC(=O)NCC#Cc1ccc2c(c1)[C@]1(C(=O)N2)[C@H](C(=O)N2CCCCCCC2)[C@H]2C(=O)O[C@H](c3ccccc3)[C@H](c3ccccc3)N2[C@@H]1c1ccc(OCCO)cc1`, the composite z-score in [1] is -0.946; in assay [3], 1.29; in assay [4] it was 0.683; in [5], 0.336; in [6] it was 1.6; in assay [7], 0.864. The composite z-score in assay [8] is 1.32; in [9], 1.09; in assay [10], 0.987; in [11], -0.132; in assay [12] it was 1.14; in assay [13], 0.773. Also, the composite z-score in assay [14] stood at 0.909; in assay [15], 1.47; in assay [16] it was 0.649; in assay [18] it was 1.25; in assay [19], 1.36. In assay [2], the composite Z-score is -0.397 (inactive). In addition, the z-score was -1.62 in assay [17] and -0.551 (inactive) in assay [20].
As to `C=CCC(OC(C)=O)[C@@H]1[C@@H](N(Cc2ccc(-c3ccccc3)cc2)C(=O)Cc2ccc(OC)cc2)c2cc(OCCCO)ccc2N1C(=O)c1ccc2ccccc2n1` (stereo not given in full), the composite z-score was 0.0184 in [1]; 0.0522 in [3]; -0.182 in assay [4]; 0.195 in [5]; 0.514 in [6]; 0.123 in assay [7]. Moreover, the composite z-score in assay [8] was -0.959; in [9] it was 0.0504; in assay [10] it was 0.177; in assay [11] it was 0.009; in assay [12], 0.0656; in assay [13], 0.0569. The composite z-score came out at 0.534 in assay [14]; 0.45 in assay [15]; 0.635 in assay [16]; 0.221 in [18]; 0.22 in assay [19]. In assay [2], the composite Z-score is 0.245 (inactive). Also, the values for the z-score in assay [17] and in assay [20] were 1.34 and -0.592 (inactive), respectively.
Regarding `Cc1ccc([C@H]2C(C(=O)O)=C[C@@H](C)N2S(=O)(=O)c2ccc(C)cc2)cc1`, the composite z-score in assay [1] is 0.892; in [3] it was -0.0918; in assay [4] it was 0.069; in assay [5], 0.866; in assay [6], 2.6; in assay [7], 0.166. The composite z-score in assay [8] was 0.821; in assay [9], -1.55; in assay [10], -0.72; in [11], 1.72; in assay [12] it was 1.14; in [13], 1.96. The composite z-score in [14] was -1.29; in [15], -0.742; in assay [16] it was -1.16; in [18], -1.15; in assay [19], 1.32. Besides, the composite Z-score in [2] is 0.24 (inactive). In addition, the z-score in [17] is -0.321; in assay [20], 0.467 (inactive).
